{
  "source": "PubChem BioAssay (NCATS)",
  "key": {"[1]": {"assay": "qHTS to identify inhibitors of the type 1 interferon - major histocompatibility complex class I in skeletal muscle: primary screen against the NCATS Pharmaceutical Collection (AID 1347407)", "method_in_brief": "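A qHTS format is used: 8-point, 1:5 compound series with 46 uM top final concentration, applied alongside 4 ng/ml IFN-beta to HLA-B*08:01-HiBiT knock-in myoblasts. Luminescence is measured after 24 h treatment.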"}, "[2]": {"target": "Protein phosphatase 1D (Homo sapiens) (UniProt O15297)", "sequence (O15297 whole entry, looked up)": "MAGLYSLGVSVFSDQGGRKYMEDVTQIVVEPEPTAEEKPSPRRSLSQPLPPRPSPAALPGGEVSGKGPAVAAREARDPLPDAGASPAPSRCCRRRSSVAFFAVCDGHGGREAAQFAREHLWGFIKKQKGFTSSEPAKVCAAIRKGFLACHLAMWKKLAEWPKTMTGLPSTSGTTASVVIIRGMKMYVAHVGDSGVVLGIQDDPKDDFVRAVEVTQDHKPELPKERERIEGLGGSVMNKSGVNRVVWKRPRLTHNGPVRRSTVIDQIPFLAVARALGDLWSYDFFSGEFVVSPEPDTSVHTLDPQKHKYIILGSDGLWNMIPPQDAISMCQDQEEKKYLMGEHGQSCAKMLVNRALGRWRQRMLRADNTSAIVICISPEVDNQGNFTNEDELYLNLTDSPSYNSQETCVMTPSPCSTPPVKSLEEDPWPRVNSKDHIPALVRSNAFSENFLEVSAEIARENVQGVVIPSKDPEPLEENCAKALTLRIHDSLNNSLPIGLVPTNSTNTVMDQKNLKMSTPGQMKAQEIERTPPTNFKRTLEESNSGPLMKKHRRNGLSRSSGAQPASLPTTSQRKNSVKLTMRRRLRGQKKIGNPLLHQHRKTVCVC", "assay": "RapidFire Mass Spectrometry qHTS Assay for Modulators of WT P53-Induced Phosphatase 1 (WIP1) (AID 1347424); note: series mostly up to about 63 µM", "method_in_brief": "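10 nM WIP1 preincubated with compounds 1 hr at room temperature in pH 7.5 Tris buffer with 30 mM MgCl2, 1 mM TCEP; 2 uM VEPPL-pS-QETFS phosphopeptide for 5 min, formic acid quench; dephosphorylated product quantified by RapidFire MS against labelled standard.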"}, "[3]": {"target": "Protein phosphatase 1D (Homo sapiens) (UniProt O15297)", "assay": "Rhodamine-PBP qHTS Assay for Modulators of WT P53-Induced Phosphatase 1 (WIP1) (AID 1347425)", "method_in_brief": "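The read-out is the change in Rhodamine-PBP fluorescence (f1 - f0, ex 525/em 598 nm) as Pi is released, read each minute for 11 min. Final reaction: 5 nM WIP1, 10 uM phosphopeptide VEPPL-pS-QETFS, 10 uM Rh-PBP, 50 mM Tris-HCl pH 7.5, 30 mM MgCl2. Compound was preincubated with enzyme for 1 hour at room temperature.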"}, "[4]": {"assay": "Primary qHTS for inhibitors of La Crosse Virus (LACV) - induced cell death in SH-SY5Y cells (AID 1508616);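 note: top concentration of the series differs between compounds; higher means more rescue of cells from virus-induced death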", "method_in_brief": "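Luminescent ATP readout (ATPLite 1step, 5 min room temperature) measured rescue from LACV-induced death after 6 days of infection at 0.01 MOI; normalized to infected DMSO wells and uninfected DMSO wells.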"}, "[5]": {"assay": "qHTS to identify inhibitors of the type 1 interferon - major histocompatibility complex class I in skeletal muscle: primary screen against the NCATS Mechanism Interrogation Plate v5.0 (MIPE) Libary (AID 1347411); note: nearly all actives have a fitted effect of over 65% in size; note: potency is the fitted concentration of half-maximal effect", "method_in_brief": "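Immortalized human C25cl48 myoblasts with HiBit knocked into endogenous HLA-B*08:01 were stimulated with 4.0 ng/ml IFN-beta and exposed to compounds (11-point 1:3 titration, top 46 uM final) for 24 hrs at 37 C; HiBiT lytic luminescence measured.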"}, "[6]": {"assay": "qHTS for inhibitors of adenylyl cyclases using a fission yeast platform: a pilot screen against the NCATS LOPAC library (AID 1347410)", "method_in_brief": "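Inhibition of GNAS-stimulated AC9 activity in S. pombe was inferred from derepression of a PKA-repressed fbp1-GFP reporter, measured as cytometric fluorescence after 18 h at 30C with compounds at up to 57 µM.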"}, "[7]": {"target": "Calcium and integrin-binding protein 1 (Homo sapiens) (UniProt Q99828)", "sequence (Q99828 whole entry, looked up)": "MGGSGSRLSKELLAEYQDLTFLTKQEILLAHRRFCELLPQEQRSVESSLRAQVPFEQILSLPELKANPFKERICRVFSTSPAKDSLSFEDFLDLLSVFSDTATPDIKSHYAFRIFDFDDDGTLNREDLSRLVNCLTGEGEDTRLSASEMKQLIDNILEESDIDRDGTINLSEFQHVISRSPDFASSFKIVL", "assay": "Validation qHTS for Identification of Calcium Integrin Binding protein 1 (CIB1) Competitor (AID 1508618)", "method_in_brief": "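CIB1-GST (1 uM final) incubated 15 min at room temperature with compounds (up to 114 uM), then FITC-labelled alphaIIb peptide (100 nM) added. FP read (Ex 480/Em 540) after 15 min, pH 7.4 buffer containing 5 mM CaCl2.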"}},
  "note": "Inconclusive results are not listed. A call without a number means that no potency is given here. Calls of active or inactive are those of the source. Calls come from the whole dose curve; as a rule, active = well fitted curve in the direction sought with a large enough effect; inconclusive = small, poorly fitted or top-dose-only effect, or another doubt; inactive = no such curve, though single readings can be large; an effect the other way counts as inactive or inconclusive.",
  "data": [
    {"smiles": "O=C(O)c1ccccc1NCCc1ccccc1", "values": [
      {"measurement": "outcome", "setting": "[1]", "value": "inactive"},
      {"measurement": "Potency", "setting": "[2]", "value": "inactive"},
      {"measurement": "outcome", "setting": "[3]", "value": "inactive"},
      {"measurement": "outcome", "setting": "[4]", "value": "inactive"}
    ]},
    {"smiles": "CC(C)c1c2cc(-c3ccnc(NC4CCC(NC5CCOCC5)CC4)n3)ccc2nn1C", "note": "(stereo not given)", "values": [
      {"measurement": "Potency", "setting": "[5]", "value": "0.104 µM (active)"}
    ]},
    {"smiles": "O=C(O)c1c(O)c(-c2ccccc2)nc2ccccc12", "values": [
      {"measurement": "outcome", "setting": "[1]", "value": "inactive"},
      {"measurement": "Potency", "setting": "[2]", "value": "inactive"},
      {"measurement": "outcome", "setting": "[3]", "value": "inactive"},
      {"measurement": "outcome", "setting": "[4]", "value": "inactive"}
    ]},
    {"smiles": "COCCN1CCN(Cc2ccc(-c3n[nH]c4c3C(=O)c3c(NC(=O)NN5CCOCC5)cccc3-4)cc2)CC1", "values": [
      {"measurement": "Potency", "setting": "[5]", "value": "0.208 µM (active)"}
    ]},
    {"smiles": "CC(C)[C@@H](CS(=O)(=O)C(C)C)N1C(=O)[C@@](C)(CC(=O)O)C[C@H](c2cccc(Cl)c2)[C@H]1c1ccc(Cl)cc1", "values": [
      {"measurement": "Potency", "setting": "[5]", "value": "inactive"}
    ]},
    {"smiles": "CC[C@H](NC(=O)[C@H](CS(=O)(=O)CC1CC1)N[C@@H](c1ccc(F)cc1)C(F)(F)F)C(=O)C(=O)NC1CC1", "values": [
      {"measurement": "Potency", "setting": "[5]", "value": "inactive"}
    ]},
    {"smiles": "Nc1ccccc1N", "values": [
      {"measurement": "outcome", "setting": "[1]", "value": "inactive"},
      {"measurement": "Potency", "setting": "[2]", "value": "inactive"},
      {"measurement": "outcome", "setting": "[3]", "value": "inactive"}
    ]},
    {"smiles": "COc1cc2ncnc(Nc3cccc(Cl)c3F)c2cc1OC(=O)N1CCN(C)C[C@H]1C", "values": [
      {"measurement": "Potency", "setting": "[5]", "value": "inactive"}
    ]},
    {"smiles": "CCN1CCN(Cc2ccc(NC(=O)c3ccc(C)c(NC(=O)c4cncc(-c5cccs5)c4)c3)cc2C(F)(F)F)CC1", "values": [
      {"measurement": "Potency", "setting": "[5]", "value": "2.94 µM (active)"}
    ]},
    {"smiles": "NC[C@@](O)(c1ccc(Cl)cc1)c1ccc(-c2cn[nH]c2)cc1", "values": [
      {"measurement": "Potency", "setting": "[5]", "value": "7.39 µM (active)"}
    ]},
    {"smiles": "Cc1ccc(S(=O)(=O)Cc2nc(-c3ccc(C(=O)NCc4cccnc4)cc3)oc2C)cc1", "values": [
      {"measurement": "Potency", "setting": "[5]", "value": "inactive"}
    ]},
    {"smiles": "CC[C@]1(O)CC2CN(CCc3c([nH]c4ccccc34)[C@@](C(=O)OC)(c3cc4c(cc3OC)N(C)[C@H]3[C@@](O)(C(=O)OC)[C@H](OC(C)=O)[C@]5(CC)C=CCN6CC[C@]43[C@@H]65)C2)C1", "note": "(stereo not given in full)", "values": [
      {"measurement": "outcome", "setting": "[6]", "value": "inactive"},
      {"measurement": "outcome", "setting": "[7]", "value": "inactive"}
    ]},
    {"smiles": "CNC(=O)c1cc(Oc2ccc3nc(N[C@@H]4CCCC[C@H]4O)sc3c2)ccn1", "values": [
      {"measurement": "Potency", "setting": "[5]", "value": "inactive"}
    ]},
    {"smiles": "CN1CCN(C2CCC(n3cc(-c4ccc(Oc5ccccc5)cc4)c4c(N)ncnc43)CC2)CC1", "note": "(stereo not given)", "values": [
      {"measurement": "Potency", "setting": "[5]", "value": "11.7 µM (active)"}
    ]},
    {"smiles": "Cc1ccc(-c2ccc3c(ccc4sc5c(c43)NC[C@@H](C)NC5=O)n2)cn1", "values": [
      {"measurement": "Potency", "setting": "[5]", "value": "18.6 µM (active)"}
    ]},
    {"smiles": "C[C@H]1[C@H](O)O[C@@H]2O[C@@]3(C)CC[C@H]4[C@H](C)CC[C@@H]1[C@@]24OO3", "values": [
      {"measurement": "Potency", "setting": "[5]", "value": "inactive"}
    ]}
  ]
}
